In the library only some 12% were active in any assay of this set; here they are far more common.
SARS PLpro yeast: qHTS of Yeast-based Assay for SARS-CoV PLP; AID 485353, 2010; hit rate 0.19% among 330,000; Potency, µM (highest dose often 32.9 µM), without a hit: at the highest dose activity, positive = growth rescue, usual class: activators; S. cerevisiae expressing SARS-CoV PLpro, growth rescue; further: potency means the concentration at half of the fitted maximal effect; 0% is about no effect; nearly all actives have a fitted effect of over 55% in size
Shiga inhibitor: A qHTS for Small Molecule Inhibitors of Shiga Toxin; Vero cells, Shiga toxin protein synthesis inhibition reporter; inhibition, % at 38.7 µM; hit rate 9.2% among 290,000; AID 2315, 2010; in the data active means inhibition mostly above about 28%, no sharp cut-off; inactive means mostly below about 43%; further: 0% is about no effect
Cycloheximide cs: Cycloheximide Counterscreen for Small Molecule Inhibitors of Shiga Toxin; cell reporter, cycloheximide protein synthesis inhibition counterscreen; max response, %; hit rate 12% among 300,000; AID 2314, 2010; in the data active means max response mostly above about 13%, no sharp cut-off; inactive means mostly below about 14%; further: read at 38.3 µM for the half of the compounds with a filed dose; 0% is about no effect
NS1 inh: qHTS Assay for Inhibitors of Influenza NS1 Protein Function. AID 2326, 2010. Potency, µM (doses to about 46.1 µM), for inactives: at the highest dose activity, positive = more growth. hit rate 0.4% among 270,000; further: potency means the concentration at half of the fitted maximal effect; actives are rising curves; nearly all actives have a fitted effect of over 50% in size
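OD600 was taken as the measure of yeast growth restored by compound in an NS1-expressing S. cerevisiae strain. Cells had been washed out of glucose medium and diluted 1:100 into galactose -URA medium, pH 6.0.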
Numbers without * were called inactive; i = inactive; u = inconclusive; x = no result shown; ! = a repeat was not active; [ ] = another dose, or the depositor's remark. Unless noted, the call rests on the fitted dose curve.

SMILES	SARS PLpro yeast	Shiga inhibitor	Cycloheximide cs	NS1 inh
CCOC(=O)C1(Cc2cccc(Cl)c2)CCCN(C(=O)CN2C(=O)CSC2=O)C1 (stereo not given)	-0.4%	46.4*	35.7*	-6.3%
COc1cccc(/C=N/NC(=O)c2ccoc2C)c1O	0.6%	85.6*	38.3*	-5.0%
Cn1c(=O)c2c(nc(SCC(=O)NCC3CCCO3)n2Cc2ccc(F)cc2)n(C)c1=O (stereo not given)	1.0%	-11.8	-2.1	-1.4%
c1ccc(-c2csc(NC3=NCCCCC3)n2)cc1	1.9%	35.4	42.8*	-4.0%
N#Cc1ccc(/C=C/C(=O)c2ccco2)cc1	-63.1%	26.4	5.7	-37.1%
Cc1nnc(N2C(=O)C(O)=C(C(=O)c3ccco3)C2c2ccc(C(C)(C)C)cc2)s1 (stereo not given)	24.3%	21.3	11.8*	26.5%
Cc1c(NC(=O)c2ccccc2NS(=O)(=O)c2ccc(Br)cc2)c(=O)n(-c2ccccc2)n1C	-5.6%	-6.5	4.8	11.5%
Cc1coc2c1C(=O)C(=O)c1c-2ccc2c1CCCC2(C)C	-4.0%	38.9*	23.7*	-20.9%
CCN(CC)S(=O)(=O)c1cc(NC(=O)Cc2ccsc2)ccc1C	1.0%	23.6	-4.1	-4.3%
CCN(CC)C[C@@H](O)c1ccc2ccc3ccccc3c2c1	x	x	x	-7.2%
Oc1c(Cl)cc(CN2CCCCC2)c2cccnc12	21.4%	-5.5	-0.8	-64.2%
Cc1ccc(OCC(=O)NNC(=O)c2ccco2)c(C)c1	-7.9%	13.9	13.6*	-11.4%
CC(SCC(=O)Nc1ccccc1Br)c1nc2ccccc2c(=O)[nH]1 (stereo not given)	1.3%	x	x	x
CCc1cc(OCCCSc2nc(C)cc(=O)[nH]2)ccc1Cl	-16.8%	8.7	16.1	-10.0%
COc1ccc(CN2CN=C(Nc3nc4ccccc4s3)NC2)cc1	-8.6%	-12.6	-3.9	-11.1%
CCOc1ccc(Nc2nc(N(C)c3ccccc3)nc(N)c2[N+](=O)[O-])cc1	-0.4%	16.2	-0.8	2.6%
Cc1nc(NC(=O)c2ccc(Cl)cc2)sc1-c1csc(Nc2cccc(F)c2)n1	0.4%	109.2	23.8*	9.8%
COc1cccc(Nc2nc(N)nc(-c3oc4ccccc4c3C)n2)c1	-20.9%	79.1*	41.5*	5.3%
CCOc1ccc2nc(NC(=O)CN3CCN(CC)CC3)sc2c1	0.4%	17.1	12.4	15.6%
C#CCOc1nc2c(c(=O)n(C)c(=O)n2C)n1Cc1ccccc1	-0.6%	-10.7	0.3	-6.4%
Cc1cccnc1NC(=S)NC(=O)c1cccs1	2.9%	190.6*	58.9*	-12.4%
O=C(O)CCSCC(=O)c1ccc2c(c1)OCCO2	-0.2%	23.7	-1.1	-16.2%
CC(O)CNc1nc(NCc2ccccc2)c2cnn(C)c2n1 (stereo not given)	-4.8%	-4.9	-9.5	0.7%
CCOc1ccc(N=C(/C(C(=O)C(=O)N2CCOCC2)=C(\O)c2ccccc2)c2ccccc2)cc1	-29.3%	61.9*	53.0*	-2.1%
O=c1oc(-c2cccs2)nc2sc3c(c12)CCCCC3	0.6%	58.7*	26.4*	-4.5%
SMILES	SARS PLpro yeast	Shiga inhibitor	Cycloheximide cs	NS1 inh
CN(C)/C=N/c1ncnc2c1cnn2-c1ccc(C(F)(F)F)cn1	-5.3%	76.6*	41.5*	6.6%
CCN(CC)c1ccc(N=Cc2c(O)n(Cc3ccco3)c(=O)[nH]c2=O)cc1	0.3%	-2.4	0.6	0.6%
COCCNc1nc2sc3c(c2c(=O)n1Cc1ccco1)CCCCC3	17.2%	29.5*	28.3*	-5.5%
S=C(N/N=C1\C2CN3CCN(C2)CC1(c1ccccc1)C3)Nc1ccccc1	-0.6%	-3.7	0.8	16.7%
O=S(=O)(c1ccc(OCC(O)CN2CCc3ccccc3C2)cc1)N1CCOCC1 (stereo not given)	-1.4%	2.8	-3.2	0.8%
CCOC(=O)CN1C(=O)C(C)(C)Oc2ccc(C(=O)NC(C)(C)CC)cc21	-1.4%	8.9	22.3*	-6.3%
Cc1c2c(nc3ccccc13)CCC(C(C)(C)C)C2 (stereo not given)	-3.3%	61.5*	25.6*	x
CN1C(=O)/C(=C/C=C/c2ccco2)C(=O)NC1=S	1.3%	-14.8	-0.8	9.3%
COc1ccc(C(=O)Nc2ccc3[nH]ncc3c2)cc1	-0.4%	52.7*	18.9*	14.1%
COc1ccc(OC)c(CN(CCN2CCOCC2)C(=O)Nc2cccc(Cl)c2)c1	9.5%	-7.7	-4.7	-1.1%
O=C(O)c1cc(-c2ccc3ccccc3c2)nc2ccc(F)cc12	-4.0%	30.0*	21.7*	-41.3%
COc1ccc(OC)c(S(=O)(=O)N2CCC(C(=O)N(C)Cc3ccccc3)CC2)c1	-0.6%	-14.4	6.5	-7.3%
Cc1cc(C2=NNC(=NC3CCCCC3)SC2)c(C)n1-c1c(C)n(C)n(-c2ccccc2)c1=O	2.5%	-8.3	-1.8	x
CN(C)/C=N/c1cnc(C(=O)c2ccc(Cl)cc2)n1C	-0.7%	82.9*	44.5*	-79.8%
COCCCNC(=O)/C=C/c1ccc(Cl)cc1	1.3%	50.1*	21.2*	-67.8%
COc1cc2c(cc1OC)C1O[C@](c3ccsc3)(C2)Oc2c1c(=O)oc1ccc(F)cc21	5.3%[6.58 µM]	i	15.5*	u
COc1ccc(C2/C=C\CN(C(=O)c3ccc(C)cc3)C(C)C(=O)N2Cc2ccc(F)cc2)cc1 (stereo not given)	x	144.3*	83.5*	x
CC(C)Oc1cccc(C(=O)Nc2ccc(Br)cc2F)c1	2.9%	106.6*	65.2*	-6.3%
CCOC(=O)C1(CCCc2ccccc2)CCN(C(=O)CCn2cnnn2)CC1	-0.4%	33.3	6.0	-13.2%

Source: PubChem BioAssay
